This is part of a sample that, as a whole, favours compounds with a hit. Of some 83,000 tested, about 20% had one in any assay.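 Interpretation: 100, growth as untreated; towards 0, rising growth inhibition; 0, no net growth; 0 to -100, cell death. Compounds scoring below 10 were considered active.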 Activity calls are given as the source filed them.
How the values were obtained:
Assay in all cases: NCI-60 one-dose screen, 48 h (100 = growth as untreated, 0 = no growth, -100 = all killed)
Settings in all cases: 10 µM unless noted
HCT-15 colon = system: HCT-15 colon
HT29 colon = system: HT29 colon
SNB-75 CNS = system: SNB-75 CNS
SNB-19 CNS = system: SNB-19 CNS
U251 CNS = system: U251 CNS
PC-3 prostate = system: PC-3 prostate
UACC-62 melanoma = system: UACC-62 melanoma
SK-MEL-28 melanoma = system: SK-MEL-28 melanoma
SK-MEL-2 melanoma = system: SK-MEL-2 melanoma
EKVX NSCLC = system: EKVX NSCLC
SN12C renal = system: SN12C renal
UO-31 renal = system: UO-31 renal
TK-10 renal = system: TK-10 renal
ACHN renal = system: ACHN renal
CAKI-1 renal = system: CAKI-1 renal
A498 renal = system: A498 renal
CCRF-CEM leukemia = system: CCRF-CEM leukemia
MOLT-4 leukemia = system: MOLT-4 leukemia
LOX IMVI melanoma = system: LOX IMVI melanoma
SK-MEL-5 melanoma = system: SK-MEL-5 melanoma

Measured: growth

COc1ccc(OC)c(C2C(C#N)=C(N)Oc3cc(O)ccc32)c1 (stereo not given)
inactive: HCT-15 colon 94.4% | HT29 colon 95.4% | SNB-75 CNS 91.5% | SNB-19 CNS 102% | U251 CNS 99% | PC-3 prostate 95.5% | UACC-62 melanoma 91.9% | SK-MEL-28 melanoma 103% | SK-MEL-2 melanoma 96.5% | EKVX NSCLC 88.7% | SN12C renal 98% | UO-31 renal 81.7% | TK-10 renal 91.1% | ACHN renal 94.4% | CAKI-1 renal 73.5% | A498 renal 92.2% | CCRF-CEM leukemia 88.2% | MOLT-4 leukemia 88.2%

O=c1c2cc(F)ccc2oc2c(NCCNCCO)nc3ccccc3c12
active: MOLT-4 leukemia -0.96%
inactive: HCT-15 colon 28.1% | HT29 colon 16.7% | SNB-75 CNS 50.2% | SNB-19 CNS 45.1% | U251 CNS 36.1% | PC-3 prostate 38.6% | UACC-62 melanoma 77.7% | LOX IMVI melanoma 13.8% | SK-MEL-28 melanoma 50.2% | SK-MEL-2 melanoma 84.7% | EKVX NSCLC 50.9% | SN12C renal 37.7% | UO-31 renal 37.1% | TK-10 renal 71.3% | ACHN renal 19.1% | CAKI-1 renal 30.2% | CCRF-CEM leukemia 30.9%

Cn1c2ccccc2c2nn(C(=O)c3ccccc3)c(=O)nc21
inactive: HCT-15 colon 101% | HT29 colon 105% | SNB-75 CNS 105% | SNB-19 CNS 99% | U251 CNS 112% | PC-3 prostate 92.4% | UACC-62 melanoma 105% | LOX IMVI melanoma 99.3% | SK-MEL-2 melanoma 113% | SN12C renal 102% | UO-31 renal 73.4% | ACHN renal 105% | CAKI-1 renal 103% | CCRF-CEM leukemia 96.9% | MOLT-4 leukemia 104%

Oc1ccc(Cl)cc1CNc1nc2ccccc2[nH]1
active: HT29 colon -46% | PC-3 prostate -5.5% | UACC-62 melanoma -68.1% | LOX IMVI melanoma -78.1% | SK-MEL-28 melanoma -82.6% | CCRF-CEM leukemia -21.4% | MOLT-4 leukemia -25.1%
inactive: HCT-15 colon 15.9% | SNB-75 CNS 70.5% | SNB-19 CNS 111% | U251 CNS 55% | SK-MEL-2 melanoma 87.1% | SN12C renal 61.1% | UO-31 renal 56% | TK-10 renal 88.2% | ACHN renal 57% | CAKI-1 renal 64% | A498 renal 59.6%

C=CC(=O)N1CC2(CC(n3nc(-c4ccc(Oc5ccccc5)cc4)c4c(N)ncnc43)C2)C1
active: SNB-75 CNS -13.6% | UACC-62 melanoma 7.95% | LOX IMVI melanoma -17.8% | ACHN renal 5.33% | CAKI-1 renal 8.28% | A498 renal -71.7%
inactive: HCT-15 colon 29.2% | HT29 colon 31.7% | SNB-19 CNS 36.6% | U251 CNS 21% | PC-3 prostate 51.3% | SK-MEL-28 melanoma 29% | SK-MEL-2 melanoma 28.6% | SN12C renal 17.1% | UO-31 renal 15.2% | MOLT-4 leukemia 17%

O=C(CC(O)c1ccccc1)Nc1ccccn1 (stereo not given)
inactive: HCT-15 colon 101% | HT29 colon 103% | SNB-75 CNS 85.9% | SNB-19 CNS 92.1% | U251 CNS 102% | PC-3 prostate 93.2% | UACC-62 melanoma 98.3% | LOX IMVI melanoma 98.4% | SK-MEL-28 melanoma 103% | EKVX NSCLC 97% | SN12C renal 93.1% | UO-31 renal 77.1% | TK-10 renal 97.9% | ACHN renal 111% | CAKI-1 renal 87.8% | A498 renal 102% | CCRF-CEM leukemia 88.9% | MOLT-4 leukemia 79%

COc1ccc(OC2=C(C#N)C(=N)N3c4ccccc4Sc4ccccc4C3N2)cc1 (stereo not given)
inactive: HCT-15 colon 105% | HT29 colon 119% | SNB-75 CNS 69% | SNB-19 CNS 97.8% | U251 CNS 105% | PC-3 prostate 88.9% | UACC-62 melanoma 69.6% | LOX IMVI melanoma 87.4% | SK-MEL-28 melanoma 76.4% | SK-MEL-2 melanoma 130% | SN12C renal 94.3% | UO-31 renal 59.5% | TK-10 renal 120% | ACHN renal 83.3% | CCRF-CEM leukemia 80.9% | MOLT-4 leukemia 139%

COc1cc(C(=O)N(C(C)C)C2CCCCC2)cc(OC)c1OC
inactive: HCT-15 colon 103% | HT29 colon 99.2% | SNB-75 CNS 87.6% | SNB-19 CNS 97.9% | U251 CNS 102% | PC-3 prostate 89.8% | UACC-62 melanoma 96.5% | LOX IMVI melanoma 94.6% | SK-MEL-28 melanoma 105% | SK-MEL-2 melanoma 98.5% | EKVX NSCLC 144% | UO-31 renal 89% | TK-10 renal 94% | ACHN renal 103% | CAKI-1 renal 86.6% | A498 renal 102% | CCRF-CEM leukemia 94.8% | MOLT-4 leukemia 97.1%

NC(=O)c1cc(I)ccc1NC(=O)COc1ccccc1
active: HT29 colon 7.08% | A498 renal 4.14% | CCRF-CEM leukemia 4.81% | MOLT-4 leukemia 4.74%
inactive: HCT-15 colon 20.1% | SNB-75 CNS 30.8% | SNB-19 CNS 43.1% | U251 CNS 13.5% | PC-3 prostate 43.4% | UACC-62 melanoma 46% | LOX IMVI melanoma 52.1% | SK-MEL-28 melanoma 57.7% | SK-MEL-2 melanoma 34.5% | SN12C renal 37.4% | UO-31 renal 52.7% | ACHN renal 43.8% | CAKI-1 renal 55.1%

COc1cc(/C=C/C(=O)C2=C(/C=C/c3ccc(O)c(OC)c3)NC(=O)NC2c2ccc(O)c(OC)c2)ccc1O (stereo not given)
inactive: HCT-15 colon 97.4% | HT29 colon 54.1% | SNB-75 CNS 65.8% | SNB-19 CNS 96.5% | U251 CNS 86.3% | PC-3 prostate 76.7% | UACC-62 melanoma 94.2% | LOX IMVI melanoma 98.7% | SK-MEL-28 melanoma 103% | SK-MEL-2 melanoma 105% | SN12C renal 93.6% | UO-31 renal 84.4% | ACHN renal 88.2% | CAKI-1 renal 93.9% | A498 renal 101% | CCRF-CEM leukemia 69.8% | MOLT-4 leukemia 70.3%

O=C1/C(=C/c2ccc(Cl)cc2)N=C(c2ccccc2)N1CCc1cccs1
active: HT29 colon 0.797%
inactive: HCT-15 colon 10.2% | SNB-75 CNS 31.1% | SNB-19 CNS 64.5% | U251 CNS 44.5% | PC-3 prostate 59% | UACC-62 melanoma 55.7% | LOX IMVI melanoma 30.1% | SK-MEL-28 melanoma 77.4% | SK-MEL-2 melanoma 69.5% | EKVX NSCLC 72.1% | SN12C renal 45.6% | UO-31 renal 48.4% | TK-10 renal 54.8% | ACHN renal 43% | CAKI-1 renal 58.1% | A498 renal 72.7% | CCRF-CEM leukemia 85.9%

COc1ccc(Nc2[nH]n(C3=Nc4ccccc4Sc4ccccc43)c(=O)c2C#N)cc1
inactive: HCT-15 colon 49.3% | HT29 colon 68.7% | SNB-75 CNS 67.3% | SNB-19 CNS 73.5% | U251 CNS 67% | PC-3 prostate 41.4% | UACC-62 melanoma 32.8% | LOX IMVI melanoma 54.6% | SK-MEL-28 melanoma 64.7% | SK-MEL-2 melanoma 59.4% | SN12C renal 50.1% | UO-31 renal 35.6% | TK-10 renal 65.9% | ACHN renal 40.3% | CCRF-CEM leukemia 50.2% | MOLT-4 leukemia 46.5%

Cc1nc2cc(Nc3nc(Nc4ccc(F)cc4)nc(-c4ccc(Cl)cc4)n3)ccc2n1Cc1ccccc1
active: CCRF-CEM leukemia 3.88% | MOLT-4 leukemia 0.841%
inactive: HCT-15 colon 64.4% | HT29 colon 55.8% | SNB-75 CNS 65.2% | SNB-19 CNS 83.4% | U251 CNS 69.7% | SK-MEL-5 melanoma 83.4% | LOX IMVI melanoma 76.6% | SK-MEL-28 melanoma 92.6% | SK-MEL-2 melanoma 83.6% | UO-31 renal 44.5% | TK-10 renal 112% | ACHN renal 71.6% | CAKI-1 renal 90.4% | A498 renal 70.3%

Cn1c(=O)c(S(=O)(=O)c2ccccc2)cc2ccc3c(cnn3-c3ccc(Cl)cc3)c21
inactive: HCT-15 colon 73% | HT29 colon 79.2% | SNB-75 CNS 38.9% | SNB-19 CNS 90.1% | PC-3 prostate 79.9% | SK-MEL-5 melanoma 84.6% | UACC-62 melanoma 89.1% | LOX IMVI melanoma 78.9% | SK-MEL-28 melanoma 84.6% | SK-MEL-2 melanoma 87.2% | SN12C renal 86.6% | UO-31 renal 52.2% | TK-10 renal 81.5% | ACHN renal 58.2% | CAKI-1 renal 82.8% | A498 renal 53.5% | CCRF-CEM leukemia 95.8% | MOLT-4 leukemia 94.8%

COc1ccc(OC)c2ncccc12
inactive: HCT-15 colon 96.3% | HT29 colon 97.4% | SNB-75 CNS 88.6% | SNB-19 CNS 110% | PC-3 prostate 92% | SK-MEL-5 melanoma 102% | UACC-62 melanoma 114% | LOX IMVI melanoma 95.6% | SK-MEL-28 melanoma 117% | SK-MEL-2 melanoma 87.5% | SN12C renal 101% | UO-31 renal 64.4% | TK-10 renal 108% | ACHN renal 94.7% | CAKI-1 renal 95.7% | A498 renal 101% | CCRF-CEM leukemia 92.4% | MOLT-4 leukemia 93.1%

Nc1cc2[nH]c(=O)c3ccccc3c2cc1Br
inactive: HCT-15 colon 52.6% | HT29 colon 111% | SNB-75 CNS 57% | SNB-19 CNS 93.6% | U251 CNS 84% | PC-3 prostate 81.5% | UACC-62 melanoma 80.7% | SK-MEL-28 melanoma 97.8% | EKVX NSCLC 44.7% | SN12C renal 72.8% | UO-31 renal 41.2% | TK-10 renal 45.2% | ACHN renal 93.9% | CAKI-1 renal 54.3% | A498 renal 37.7% | CCRF-CEM leukemia 81.2% | MOLT-4 leukemia 87.3%

CCCC1=NNC(=O)C1
inactive: HCT-15 colon 103% | HT29 colon 103% | SNB-75 CNS 93.8% | SNB-19 CNS 103% | PC-3 prostate 91.1% | SK-MEL-5 melanoma 104% | UACC-62 melanoma 114% | LOX IMVI melanoma 108% | SK-MEL-28 melanoma 104% | SK-MEL-2 melanoma 106% | SN12C renal 101% | UO-31 renal 82.8% | TK-10 renal 97.2% | ACHN renal 103% | CAKI-1 renal 94.8% | A498 renal 109% | CCRF-CEM leukemia 100% | MOLT-4 leukemia 97.2%

Cc1ccc2c(N/N=C\c3ccco3)cc(C)nc2n1
active: CCRF-CEM leukemia 5.24%
inactive: HCT-15 colon 36.6% | HT29 colon 26.6% | SNB-75 CNS 85.5% | SNB-19 CNS 87.4% | PC-3 prostate 70.5% | SK-MEL-5 melanoma 94.8% | UACC-62 melanoma 51.1% | LOX IMVI melanoma 46.5% | SK-MEL-28 melanoma 80.5% | SK-MEL-2 melanoma 114% | SN12C renal 77.2% | UO-31 renal 35.1% | TK-10 renal 93.8% | ACHN renal 39.5% | CAKI-1 renal 66% | A498 renal 50.3% | MOLT-4 leukemia 37%

From PubChem BioAssay (NCI)
